Where “and” joins values, the source holds several entries; their conditions need not be identical. Equal entries are not always repeated. Out of some 5,500 compounds screened, about 2,000 (36%) were called active. Inconclusive results (about 18%) are left out. Rule as the data show it: active = normalized growth mostly below about 0.91 (no sharp cut-off); inconclusive = no clear call, values can overlap the other calls; inactive = mostly above about 0.92. The list shows a part of the results.
Experiment: chemical genetic growth profiling, strain panel (AID 1159580);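 also: tested at 20 µM; growth read once vehicle control cultures reached saturation at 30 °C; 1 = growth at the plate median or of vehicle wells; lower values mean less growth of the strain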
Details: S. cerevisiae deletion strains, growth OD

Measured: normalized growth

Fc1ccc([C@@H]2CCNC[C@H]2COc2ccc3c(c2)OCO3)cc1
inactive: locus YAL013W, strain DEP1, stronger effect = lower value 1.02 | locus YAL021C, strain ccr4, stronger effect = lower value 1 | locus YAL026C, strain drs2, stronger effect = lower value 0.997 | locus YAL030W, strain snc1, stronger effect = lower value 1.01 | locus YBL061C, strain skt5, stronger effect = lower value 0.991 | locus YBR009C, strain hhf1, stronger effect = lower value 1.01 | locus YBR021W, strain FUR4, stronger effect = lower value 1.01 | locus YBR023C, strain chs3, stronger effect = lower value 1 | locus YBR171W, strain sec66, stronger effect = lower value 0.984 | locus YBR229C, strain ROT2, stronger effect = lower value 1.01 | locus YBR231C, strain swc5, stronger effect = lower value 0.992 | locus YBR279W, strain paf1, stronger effect = lower value 1 | locus YCL011C, strain gbp2, stronger effect = lower value 0.999 | locus YCL016C, strain dcc1, stronger effect = lower value 0.99 | locus YCL029C, strain bik1, stronger effect = lower value 1.02 | locus YCL061C, strain MRC1, stronger effect = lower value 0.998 | locus YCL069W, strain vba3, stronger effect = lower value 1 | locus YCR088W, strain abp1, stronger effect = lower value 1 | locus YDL005C, strain med2, stronger effect = lower value 1.01 | locus YDL035C, strain GPR1, stronger effect = lower value 1.03 | locus YDL040C, strain nat1, stronger effect = lower value 0.992 | locus YDL074C, strain BRE1, stronger effect = lower value 1.01 | locus YDL101C, strain DUN1, stronger effect = lower value 1.01 | locus YDL134C, strain PPH21, stronger effect = lower value 1 | locus YDL185W, strain tfp1, stronger effect = lower value 1.01 | locus YDL192W, strain arf1, stronger effect = lower value 1.01 | locus YDR001C, strain nth1, stronger effect = lower value 0.999 | locus YDR069C, strain doa4, stronger effect = lower value 1.01 | locus YDR101C, strain arx1, stronger effect = lower value 1 | locus YDR137W, strain rgp1, stronger effect = lower value 1.09 | locus YDR150W, strain NUM1, stronger effect = lower value 1 | locus YDR159W, strain sac3, stronger effect = lower value 1.01 | locus YDR162C, strain NBP2, stronger effect = lower value 1 | locus YDR195W, strain ref2 1.02 | locus YDR297W, strain sur2, stronger effect = lower value 0.998 | locus YDR318W, strain mcm21, stronger effect = lower value 1.02 | locus YDR334W, strain swr1, stronger effect = lower value 1.01 | locus YDR335W, strain msn5, stronger effect = lower value 1.01 | locus YDR388W, stronger effect = lower value 1 | locus YDR392W, strain spt3, stronger effect = lower value 1.02 | locus YDR502C, strain sam2, stronger effect = lower value 0.998 | locus YEL003W, strain gim4, stronger effect = lower value 1.01 | locus YEL037C, strain rad23, stronger effect = lower value 1 | locus YEL061C, strain CIN8 (second series), stronger effect = lower value 1 | locus YEL061C, strain CIN8, stronger effect = lower value 1.01 | locus YER015W, strain faa2, stronger effect = lower value 1.01 | locus YER016W, strain bim1, stronger effect = lower value 0.99 | locus YER110C, stronger effect = lower value 1.02 | locus YER111C, strain swi4, stronger effect = lower value 0.984 | locus YER155C, strain BEM2 (second series), stronger effect = lower value 1.01 | locus YER155C, strain BEM2, stronger effect = lower value 1 | locus YER167W, strain BCK2, stronger effect = lower value 1.02 | locus YFR010W, strain ubp6, stronger effect = lower value 1.03 | locus YGL078C, strain dbp3, stronger effect = lower value 0.989 | locus YGL086W, strain mad1, stronger effect = lower value 1.02 | locus YGL167C, strain pmr1, stronger effect = lower value 1 | locus YGL173C, strain kem1, stronger effect = lower value 0.986 | locus YGL227W, strain vid30, stronger effect = lower value 0.987 | locus YGL240W, strain doc1, stronger effect = lower value 0.99 | locus YGL248W, strain PDE1, stronger effect = lower value 1.01 | locus YGL253W, strain hxk2, stronger effect = lower value 0.993 | locus YGR078C, strain PAC10, stronger effect = lower value 1 | locus YGR135W, strain pre9, stronger effect = lower value 0.987 | locus YGR229C, strain SMI1, stronger effect = lower value 1 | locus YGR252W, strain gcn5, stronger effect = lower value 1.05 | locus YHR013C, strain ard1, stronger effect = lower value 0.998 | locus YHR027C, strain rpn1, stronger effect = lower value 1 | locus YHR030C, strain SLT2, stronger effect = lower value 1.01 | locus YHR079C, strain IRE1 (second series), stronger effect = lower value 1 | locus YHR079C, strain IRE1, stronger effect = lower value 1.02 | locus YHR094C, strain hxt1, stronger effect = lower value 0.999 | locus YHR129C, strain ARP1, stronger effect = lower value 1.01 | locus YHR142W, strain chs7, stronger effect = lower value 0.969 | locus YHR200W, strain rpn10, stronger effect = lower value 1.01 | locus YIL066C, strain RNR3, stronger effect = lower value 1.01 | locus YIL073C, strain SPO22, stronger effect = lower value 1.09 | locus YIL125W, strain kgd1, stronger effect = lower value 0.997 | locus YIR030C, strain dcg1, stronger effect = lower value 1 | locus YJL092W, strain hpr5, stronger effect = lower value 0.998 | locus YJL095W, strain BCK1 (second series), stronger effect = lower value 0.995 | locus YJL095W, strain BCK1, stronger effect = lower value 1.02 and 1.01 | locus YJL115W, strain asf1, stronger effect = lower value 1 | locus YJL129C, strain trk1, stronger effect = lower value 0.987 | locus YJL134W, strain LCB3, stronger effect = lower value 1.01 | locus YJL154C, strain vps35, stronger effect = lower value 1.02 | locus YJL164C, strain tpk1, stronger effect = lower value 1.01 | locus YJL166W, strain qcr8, stronger effect = lower value 1.03 | locus YJL168C, strain set2, stronger effect = lower value 1.01 | locus YJL187C, strain SWE1 (second series), stronger effect = lower value 1 | locus YJL187C, strain SWE1, stronger effect = lower value 1.01 | locus YJR043C, strain POL32, stronger effect = lower value 1.04 | locus YJR066W, strain TOR1, stronger effect = lower value 1.02

From PubChem BioAssay AID1159580 (chemical genetic matrix, 2015)
